The results in this text go back to PubChem BioAssay (NCATS).

Results filed as inconclusive are left out. Activity calls are given as the source filed them. Calls follow the shape of the dose curve; as a rule, active = well fitted cell-killing curve with a large enough effect; inconclusive = small, poorly fitted or top-dose-only effect, or effect the other way; inactive = no such curve, though single readings can be large or run the other way.
Potency is read from the fitted curve at half-maximal effect.

One assay is described as follows: Quantitative High-Throughput drug screen in 47 multiple myeloma cell lines against the NCATS MIPE library collection: KMS12PE_JCRB cell viability assay (AID 1918972). Also: nearly all actives have a fitted effect of over 30% in size. To be noted: KMS12PE myeloma viability, CellTiter-Glo ATP, 48 h; series mostly up to 45.8 µM. The method in brief:
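Viability readout: CellTiter-Glo luminescence following 5 min room-temperature incubation with reagent. Prior exposure: 48 h, 37C, humidified 5% CO2, 500 cells per well.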
(In general: In ATP-based viability assays light output follows the ATP content of the culture.)
Regarding `CC(C)=CCCC(C)=CCCC(C)=CCCC(C)=CCCC(C)=CCCC(C)=CCCC(C)=CCCC(C)=CCCC(C)=CCO`, the Potency result is “inactive”.
Still for that read-out and setting: with `CCCCC[C@H](O)C=C[C@H]1[C@H](O)CC(=O)[C@H]1CCCCCCC(=O)O` the entry was “inactive”.
On to `OC[C@H]1O[C@@H](O[C@H]2[C@@H](O)[C@@](O)(CO)O[C@@H]2CO)[C@H](O)[C@@H](O)[C@@H]1O`, for which the Potency entry is “inactive”.
On to `CCNC(=O)Nc1ccc(Oc2ncnc(N)c2C=NOC)cc1Cl`, for which the Potency is 2.96 µM (active).
Still for that read-out and setting: the result for `CCCCCCCCCCCCCCCC(=O)O[C@H]1[C@@H](O)[C@@H](O)[C@@H]([C@H](NC(=O)[C@@H]2C[C@@H](CCC)CN2C)[C@H](C)Cl)O[C@@H]1SC` reads “inactive”; that for `COc1ccc(CCC(=O)Nc2nc3ccc(Cl)cc3s2)cc1OC`, “inactive”; that for `CC(C)CNc1ccnc(NCc2csc(-c3ccccc3)n2)n1`, 4.69 µM (active).
Take `NS(=O)(=O)c1cc(Cl)c(Cl)c(S(N)(=O)=O)c1`: the Potency result is “inactive”.
As for `O=C(Nc1ncc(SCCN2CCCC2)s1)[C@]1(c2ccc(S(=O)(=O)C3CC3)cc2)C[C@@H]1C1CCCCC1`, the Potency is 5.26 µM (active).
Regarding `COc1ccc(Cn2ccc3ccc(C(=O)NO)cc32)cc1`, the Potency was 16.6 µM (active).
`COc1cc(F)c(C(C)C)cc1-c1ccc(C(F)(F)F)cc1CN1C(=O)O[C@H](c2cc(C(F)(F)F)cc(C(F)(F)F)c2)[C@@H]1C`: the Potency result was “inactive”.
`CC(C)C[C@@H](C(=O)N[C@H](C(=O)OC1CCCC1)c1ccccc1)[C@H](O)C(=O)NO`: the Potency was 2.09 µM (active).
Still for that read-out and setting: the result for `CCCCC(C)(C)[C@H](O)C=C[C@H]1[C@H](O)CC(=O)[C@H]1CC=CCCCC(=O)O` reads “inactive”.
For the compound `O=C(O)CCC=CCC[C@@H]1[C@H](N2CCCCC2)[C@@H](O)C[C@@H]1OCc1ccc(-c2ccccc2)cc1`, the Potency entry was “inactive”.
Still for that read-out and setting: with `Cc1csc(-c2nnc(Nc3ccc(Oc4ncccc4-c4ccnc(N)n4)cc3)c3ccccc23)c1` the figure was 20.9 µM (active); with `O=C(Nc1cccc(C(F)(F)F)c1)Nc1cc(S(=O)(=O)NC2CC2)ccc1-c1ccsc1`, “inactive”.
Turning to `O[C@@H](COc1cccc2ncccc12)CN1CCN(C2c3ccccc3[C@@H]3[C@H](c4ccccc42)C3(F)F)CC1` (stereo not given in full), the Potency result is “inactive”.
On the same count and under the same terms, with `CCN1C[C@H](C)n2c(c(O)c3c(=O)n(Cc4ccc(F)c(Cl)c4)nc(C(=O)NC)c32)C1=O` the entry was “inactive”.
As for `CC(C)(O)CC(=O)NCCn1ccc2ncnc(Nc3ccc(Oc4cccc(C(F)(F)F)c4)c(Cl)c3)c21`, the Potency is 5.9 µM (active).
Same read-out and setting: the result for `CN1CC(=O)NC1=NC(=O)Nc1cccc(Cl)c1` reads “inactive”.
The same measure, in the same setting: with `CCC(=O)OCC(=O)[C@@]1(OC(=O)CC)[C@@H](C)C[C@@H]2[C@H]3CCC4=CC(=O)C=C[C@]4(C)[C@@]3(F)[C@@H](O)C[C@@]21C` the figure was 10.5 µM (active); with `OCCn1cc(-c2ccc3c(c2)CCC3=NO)c(-c2ccncc2)n1`, “inactive”.
Turning to `C[C@@H]1CC=CC=CC=CC=C[C@@H](O[C@@H]2O[C@H](C)[C@@H](O)[C@H](N)[C@H]2O)C[C@@H]2O[C@](O)(C[C@@H](O)C[C@@H]3O[C@@H]3C=CC(=O)O1)C[C@H](O)[C@@H]2C(=O)O`, the Potency result was “inactive”.
For `CCC[C@H](N[C@@H](C)C(=O)N1[C@@H]2CCCC[C@H]2C[C@H]1C(=O)O)C(=O)OCC`, the Potency was 6.62 µM (active).
Turning to `N#CC(=C1Nc2ccccc2S1)c1ccnc(OCc2ccc(CN3CCOCC3)cc2)n1`, the Potency was 0.059 µM (active).
The same measure, in the same setting: the result for `CC1(C)[C@H]2CC[C@]3(C)[C@@H](C(=O)C=C4[C@@H]5C[C@@](C)(C(=O)O)CC[C@]5(C)CC[C@]43C)[C@@]2(C)CC[C@@H]1O` reads “inactive”; that for `CN(C)N=Nc1nc[nH]c1C(N)=O`, 0.166 µM (active); that for `COc1ccc2cc1Oc1ccc(cc1)C[C@H]1c3cc(c(OC)cc3CCN1C)Oc1c(OC)c(OC)cc3c1[C@H](C2)N(C)CC3`, 4.69 µM (active).
Same read-out and setting: with `COc1cc2c(cc1OC)[C@@H]1Cc3ccc(OC)c(OC)c3CN1CC2` the figure was 0.332 µM (active); with `O=C(Nc1cccc(Cl)c1)Nc1ncc(CCNc2ncnc3ccsc23)s1`, 0.662 µM (active).
Same read-out and setting: with `COC1CCC(C(=O)c2ccc3nc4c(cc3c2)CCCO4)CC1` (stereo not given) the figure was 14.8 µM (active); with `C=C1[C@H](n2cnc3c(=O)[nH]c(N)nc32)C[C@H](O)[C@H]1CO`, 0.296 µM (active).
For the compound `Cc1ccc(C2=Nc3ccc(Cl)cc3OC2)cc1`, the Potency was 4.18 µM (active).
Same read-out and setting: the result for `CC1(C)C(N(O)C(=O)Nc2ccc(Cl)cc2)N(c2ccc(Cl)cc2)C(=O)N1CC(=O)NN=CC=Cc1ccc([N+](=O)[O-])o1` (stereo not given) reads “inactive”; that for `NCC1CCC(C(=O)O)CC1` (stereo not given), “inactive”; that for `Fc1ccc(CNc2ncnc3ccc(F)cc23)cc1`, 4.69 µM (active).

The next assay in a line: Quantitative High-Throughput drug screen in 47 multiple myeloma cell lines against the NCATS MIPE library collection: KMS21BM_JCRB cell viability assay (AID 1918974). To be noted: ATP luminescence, 48 h; viability: at 45.8 µM (top of the series). The method in brief:
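Myeloma cells (500 per well) were exposed to MIPE 4.0 compounds by pin transfer and incubated 48 hours at 37C, 5% CO2. Viability was read as ATP by CellTiter-Glo luminescence, normalised to DMSO (100%) and media-only (0%) wells.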
With `CCNC(=O)Nc1ccc(Oc2ncnc(N)c2C=NOC)cc1Cl`, the Potency was 2.35 µM (active).
The same measure, in the same setting: with `COc1ccc(Cn2ccc3ccc(C(=O)NO)cc32)cc1` the figure was 5.9 µM (active); with `Cc1csc(-c2nnc(Nc3ccc(Oc4ncccc4-c4ccnc(N)n4)cc3)c3ccccc23)c1`, 18.7 µM (active); with `CCN1C[C@H](C)n2c(c(O)c3c(=O)n(Cc4ccc(F)c(Cl)c4)nc(C(=O)NC)c32)C1=O`, “inactive”.
Still for that read-out and setting: with `CCC(=O)OCC(=O)[C@@]1(OC(=O)CC)[C@@H](C)C[C@@H]2[C@H]3CCC4=CC(=O)C=C[C@]4(C)[C@@]3(F)[C@@H](O)C[C@@]21C` the figure was 2.64 µM (active); with `OCCn1cc(-c2ccc3c(c2)CCC3=NO)c(-c2ccncc2)n1`, 8.33 µM (active); with `CCC[C@H](N[C@@H](C)C(=O)N1[C@@H]2CCCC[C@H]2C[C@H]1C(=O)O)C(=O)OCC`, “inactive”.
The same measure, in the same setting: the result for `N#CC(=C1Nc2ccccc2S1)c1ccnc(OCc2ccc(CN3CCOCC3)cc2)n1` reads 0.0264 µM (active); that for `C=C1[C@H](n2cnc3c(=O)[nH]c(N)nc32)C[C@H](O)[C@H]1CO`, 1.32 µM (active).
